Results filed as inconclusive are left out. A call without a number means that no potency is given here. Values without a mark were called inactive. Activity calls are given as the source filed them. The call rests on the fitted dose curve; in most records, active means well fitted cell-killing curve with a large enough effect in the repeat runs; inconclusive means weak or mixed curves, or effect the other way; inactive means no such curve, though single readings can be large or run the other way.
Potency means the concentration at half of the fitted maximal effect.

The nature of this assay: qHTS assay to identify small molecule agonists of the RXR signaling pathway - cell viability counter screen (AID 1159529). Further: nearly all actives have a fitted effect of over 50% in size. The settings on record: RXR-alpha-bla HEK293T viability, CellTiter-Glo, 16 h; series mostly up to 76.8 µM. From the text:
National Center for Advancing Translational Sciences [NCATS]
NIH Chemical Genomics Center [NCGC]
U.S. Environmental Protection Agency [EPA]
National Institutes of Environmental Health Sciences [NIEHS]
National Toxicology Program [NTP]
U.S. Food and Drug Administration [FDA]
The Retinoid X receptor (RXR), a nuclear hormone receptor expressed in liver, spleen, placenta, epidermis, central nervous system. These receptors are able to form homo and heterodimers with other nuclear receptors and due to this heterodimerizing ability, RXR functions as master regulators producing diverse physiological effects. Three subtypes of RXR exist; alpha, beta and gamma. Retinoid X receptor alpha (RXR-alpha) has potential roles in metabolic signaling pathways, skin alopecia, dermal cysts, cardiac development, insulin sensitization etc. Therefore screening environmental chemicals on RXR-alpha signaling can be used for the studies focused on such therapeutic applications. For quantification of RXR-alpha ligands signaling, GeneBLAzer RXR alpha-UAS-bla HEK 293T (Life Technologies, Carlsbad, CA) cells containing a beta-lactamase reporter-gene under control of Retinoid X receptor-alpha response element were used to screen Tox21 10K library. The cytotoxicity of the Tox21 compound library against the RXR-alpha HEK 293T cell line was tested in parallel by measuring cell viability using CellTiter-Glo assay (Promega Corporation, Madison, WI) in the same wells.
Tox21 Assay Protocol Summary:
RXR-alpha HEK 293T cells were dispensed at 2,000 cells/6 uL of assay medium containing 2% charcoal-stripped FBS using a Multidrop Combi (ThermoFisher Scientific, Waltham, MA) dispenser. The assay was performed in black wall/clear-bottom 1536-well plates (Greiner Bio-One North America Inc. Monroe, NC). Tetraoctyl ammonium bromide was used as a positive control in the cytotoxicity screen. After the assay plates were incubated at 37 C and 5% CO2 for 5 hr, 23 nL of compounds dissolved in DMSO, positive control or DMSO only were transferred to the assay plate by a Pintool station (Kalypsys, San Diego, CA). The assay plates were incubated at 37 C and 5% CO2 for 16 hr. One uL of LiveBLAzer B/G FRET substrate (Life Technologies) was added using a Flying Reagent Dispenser (FRD) (Aurora Discovery, San Diego, CA) and the plates were incubated at room temperature for 2 hr. Fluorescence intensity (405 nm excitation, 460/530 nm emission) was measured using an Envision plate reader (PerkinElmer, Shelton, CT). For cytotoxicity, 4 uL/well of CellTiter-Glo reagent was added into the assay plates using an FRD. After 30 min incubation at room temperature, the luminescence intensity was measured using a ViewLux plate reader (PerkinElmer).
In the case of `Cc1ccc(C(=O)C(C)CN2CCCCC2)cc1` (stereo not given), the Potency result is “inactive”.
In the case of `CC(C)CC=O`, the Potency entry is “inactive”.
The same measure, in the same setting: as for `CC(C(=O)O)c1ccc(-c2ccccc2)c(F)c1` (stereo not given), the entry is “inactive”.
For the compound `Nc1nc(CC(=O)O)cs1`, the Potency is 21.9 µM (active).
Same read-out and setting: next, `CCOc1nc2cccc(C(=O)O)c2n1Cc1ccc(-c2ccccc2-c2nn[nH]n2)cc1`: “inactive”; `SC1CCCC1`: “inactive”.
Still for that read-out and setting: next, `CC(C)(C)c1ccc(S)cc1`: “inactive”; `CC(=O)N(O)CCCCCNC(=O)CCC(=O)N(O)CCCCCNC(=O)CCC(=O)N(O)CCCCCN`: “inactive”.
For `CCCOc1ccc2nc(NC(=O)OC)[nH]c2c1`, the Potency result is “inactive”.
Still for that read-out and setting: as for `O=C(NS(=O)(=O)/C=C/c1cccs1)c1ccc(F)cc1Br`, the entry is “inactive”.
The same measure, in the same setting: as for `O=c1[nH]cnc2ccccc12`, the entry is “inactive”; as for `Nc1nc(N)c2nc(CNc3ccc(C(=O)N[C@@H](CCC(=O)O)C(=O)O)cc3)cnc2n1`, “inactive”.
Same read-out and setting: as for `Oc1ccc2c(c1)OCO2`, the entry is “inactive”.
As to `CC(C)CCCCCCOC(=O)c1ccc(C(=O)OCCCCCCC(C)C)c(C(=O)OCCCCCCC(C)C)c1`, the Potency result was “inactive”.
Same read-out and setting: next, `O=C(c1ccccc1)c1ccc2n1CCC2C(=O)O` (stereo not given): “inactive”; `CC(C)(C)c1cc(O)c(C(C)(C)C)cc1O`: “inactive”; `CCCCCCCCCCCCCCCBr`: “inactive”.
For `Nc1cnn([C@@H]2O[C@H](CO)[C@@H](O)[C@H]2O)c(=O)n1`, the Potency result was “inactive”.
The same measure, in the same setting: as for `CC1(C)CCC(C)(C)c2cc(NC(=O)c3ccc(C(=O)O)cc3)ccc21`, the entry is “inactive”; as for `Cc1ccc(C(N)=O)cc1N`, “inactive”.
On the same count and under the same terms, next, `O=C(c1ccc(O)cc1)c1ccc(O)cc1`: “inactive”.
With `CCCc1ccccc1`, the Potency entry was “inactive”.
Still for that read-out and setting: next, `CN(C)CCCNCCCN`: 48.8 µM (active).
`C=C(C)C(=O)OC(C)C`: the Potency result was “inactive”.
As for `CCCCCCOC(=O)CCC`, the Potency entry is “inactive”.
In the case of `CCCC(=O)OCC`, the Potency result was “inactive”.
On the same count and under the same terms, next, `COCCOCCOCCOCCOC`: “inactive”.
Consider `Oc1ccc(O)c2c(O)cccc12`, for which the Potency entry was “inactive”.
In the case of `Cc1nc2ccccc2n1Cc1ccc(Cl)cc1`, the Potency entry was “inactive”.
The same measure, in the same setting: next, `CCOC(=O)CC(=O)c1cc(F)c(Cl)nc1Cl`: “inactive”; `CC(C)c1ccc2c(C(C)C)cc(C(C)C)c(S(=O)(=O)O)c2c1`: “inactive”; `N#Cc1c(F)cccc1F`: “inactive”.
The same measure, in the same setting: as for `S=C(S)NCCNC(=S)S`, the entry is “inactive”; as for `Cn1c(NCCN(CCO)CCCc2ccc([N+](=O)[O-])cc2)cc(=O)n(C)c1=O`, “inactive”; as for `N[C@H]1C(O)O[C@H](CO)[C@H](O)[C@@H]1O` (stereo not given in full), “inactive”.
For the compound `CCCCCCCCCCCCCCCCCBr`, the activity change, negative = cytotoxicity is -2.08% [at 15.8 µM].
Take `CCCCOCCOCCOCCOCCO`: the Potency result is “inactive”.
The same measure, in the same setting: as for `CC(CN)CCCN` (stereo not given), the entry is “inactive”; as for `C=C(C)C(=O)OCCN(C)C`, “inactive”; as for `FC(F)(F)C(F)(F)C(F)(F)C(F)(F)C(F)(F)C(F)(F)CCI`, “inactive”.
